Among the data in PubChem BioAssay (NCI) are growth values, retold here.

This is part of a sample that, as a whole, favours compounds with a hit. Of some 83,000 tested, about 20% had one in any assay.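 The endpoint reported here, percent growth, reads 100 for growth as untreated, 0 for no net growth and -100 for all cells dead.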 Unmarked numbers belong to inactive results. Activity calls are given as the source filed them. How the source made its calls: active means growth percent below 10; inactive means the rest.

The experiment has as its system HL-60(TB) leukemia. Nature of the experiment: NCI-60 one-dose screen, 48 h (100 = growth as untreated, 0 = no growth, -100 = all killed). To be noted: 10 µM unless noted.
On to `Cc1cc(=O)c2c(C)ccc(C)c2[nH]1`, for which the growth was 96.7%.

In the case of `COc1ccc2c(c1)C(=O)/C(=C/c1cccc(OCC(=O)Nc3nc4c(s3)CCCC4)c1)O2`, the growth is -70.8% (active).

Regarding `Cn1ncc2c(=O)nc3c(-c4ccccc4)n[nH]n3c21`, the growth was 107%.

Take `CCC1=C(c2ccc(OC)cc2)C(C)(C)Oc2cc(O)c(CN3CCCC3)cc21`: the growth is 85%.

As to `Cc1ccc(NC(=O)C(Cl)Cl)cc1`, the growth is -48.8% (active).

Regarding `CN1CCC2(CC1)NC(=O)c1c(c3ccc(Cl)c(Cl)c3n1C)C2C#N` (stereo not given), the growth was 70.8%.

Regarding `COc1cc(C)cc2oc3oc(=O)c(-c4csc(-c5cc6ccccc6oc5=O)n4)cc3c(=O)c12`, the growth is 115%.

Consider `Cc1[nH]c(-c2nc3ccccc3[nH]2)c(C)c1C(=O)NNc1ccc(Cl)cc1`, for which the growth is 103%.

Take `ClC1=C(Cl)C(Cl)=C(Cl)C1=Cc1ccc(Cl)cc1`: the growth is -4.27% (active).

In the case of `Cc1n[nH]c(C)c1-c1c(C)n[nH]c1C`, the growth was -6.88% (active).

As for `CCC(C)[C@H](NC(=O)Nc1cc(C(F)(F)F)cc(C(F)(F)F)c1)C(=O)N[C@@H](Cc1cn(C)cn1)C(=O)OC` (stereo not given in full), the growth is -78.4% [100 µM] (active).

With `Cc1cc(C)c([O-])c(CN(C)CCN(C)Cc2cc(C)cc(C)c2[O-])c1.O=C([O-])c1cccc(C(=O)[O-])n1.[Ti+4]`, the growth is -7.45% (active).

As for `CCOC(=O)c1c(CN2CCN(C)CC2)nc2ccc(Cl)cc2c1-c1ccccc1`, the growth is 26.5%.

`O=C1/C=C/[C@@H](O)[C@@H]2C[C@@H](O)C[C@H]2/C=C/CCC[C@H](CCc2ccccc2)O1`: the growth is 3.95% (active).

Regarding `C=C(C)[C@@H]1CC[C@]2(CNCCO)CC[C@]3(C)[C@H](CC[C@@H]4[C@@]5(C)CCC(N)[C@@](C)(CO)[C@@H]5CC[C@]43C)[C@@H]12` (stereo not given in full), the growth is -63.7% (active).

For the molecule `CCN(CC)CCNc1ccc([N+](=O)[O-])c2sc3ccccc3c(=O)c12`, the growth is 17%.

On to `Cc1ccc2c(n1)C(=O)C(Cl)=C(Nc1ccccc1C(C)C)C2=O`, for which the growth was -15.3% (active).

Turning to `O=C1c2c(c3c4ccccc4[nH]c3c3ccc4ccccc4c23)C(=O)N1CCN1CCNCC1`, the growth was 43.6%.

As for `C=CCN1CCCC1=O`, the growth is 47.1%.

As for `O=C1OC2(c3ccccc31)c1ccccc1-c1ccccc12`, the growth is 69.6%.

`Cc1ccc(C(=O)c2oc3ccc4c(C)cc(=O)oc4c3c2C)cc1`: the growth is 7.9% (active).

For `COc1cc(OC)cc(-c2n/c(=C\c3c(O)[nH]c4ccc(Cl)cc34)cc3c2=Nc2ccccc2-3)c1`, the growth is 90.2%.

On to `COc1ccc(/C(=C2/O[C@@H]([C@H]3COC(C)(C)O3)[C@H]3OC(C)(C)O[C@@H]23)c2cc(OC)c(OC)c(OC)c2)cc1O`, for which the growth is -0.369% (active).

Consider `Cc1cc(NCCCNc2ccnc3cc(Cl)ccc23)nc(Nc2ccc(C(=O)N3CCCCC3)cc2)n1`, for which the growth was -63.2% (active).

Take `C/C=C(/C)C(=O)O[C@@H]1CC(C)(C)CC2C34OC(=O)[C@@]21CC[C@@]3(C)[C@]1(C)CCC2C(C)(C)C(=O)CC[C@]2(C)C1C[C@@H]4Cl` (stereo not given in full): the growth is 101%.

Regarding `O=[N+]([O-])c1ccc(Cl)c(-c2cc(CCCCO)on2)c1`, the growth was 90.7%.

As to `c1ccc2cc(Cn3c(-c4cccc5ccccc45)[n+](Cc4ccc5ccccc5c4)c4c5ccccc5c5ccccc5c43)ccc2c1`, the growth is -54.6% (active).

`COc1cc(Cl)cc(-c2nn(-c3cccc(NC(=O)Nc4ccc(Cl)c(Cl)c4)c3)cc2-c2ccncc2)c1`: the growth was -5.12% (active).

Turning to `CCC(CCCN(CC)CCc1ccccc1)OC(=O)c1cc(OC)c(OC)c(OC)c1` (stereo not given), the growth was 95%.

Regarding `Oc1c(Cl)cc(Cl)c2ccc(Cn3cc(-c4cccc(C(F)(F)F)c4)nn3)nc12`, the growth was -18.9% (active).

On to `S=c1[nH]nc(Cn2c3ccccc3c3ccncc32)o1`, for which the growth is 87.6%.

For the molecule `CCOC(=O)/C(=C\c1ccc(-c2ccccc2)cc1)C(C)=O`, the growth is 93.7%.

Regarding `CCCCc1ccc(Nc2nnc(SCC(=O)NC(=O)NCC)s2)cc1`, the growth is 95.2%.

For the molecule `COc1ccc(C(=NN=C(N)N)c2ccc(OC)cc2)cc1`, the growth is 15.5%.

As to `Nc1nc(Nc2ccccc2SSc2ccccc2Nc2nc(N)nc(-c3cccc(Cl)c3)n2)nc(-c2cccc(Cl)c2)n1`, the growth was 99.3%.

For the molecule `O=C(Nc1nn2c(-c3cc(C(F)(F)F)cc(C(F)(F)F)c3)nnc2s1)C1CCCC1`, the growth is -53.3% (active).

In the case of `CC(C)C[C@@H](C(=O)N[C@H](C(=O)OC1CCCC1)c1ccccc1)[C@H](O)C(=O)NO`, the growth was 35.9%.

On to `COc1cc(F)c(/C=C/c2cc(/C=C/c3cc(OC)c(OC)cc3F)n(-c3cc(F)cc(F)c3)n2)cc1OC`, for which the growth is 87.6%.

Take `O=C(Nc1ccc(N2CCNCC2)cn1)c1[nH]ncc1Nc1ncnc2sc3c(c12)CCC3`: the growth was 74%.

`CCN1C(=O)N(CC)C2Nn3c(s/c(=C4\C(=O)N(CCC(C)C)c5ccccc54)c3=O)=NC21` (stereo not given): the growth is 83.1%.
